Test [1] deals with Acetylcholinesterase (Homo sapiens) (UniProt P22303). In words: Acetylcholinesterase (AChE) small molecule antagonists: enzyme-based qHTS assay (AID 1347397; calls by dose curve; note: nearly all actives have a fitted effect of over 55% in size). To be noted: Potency: AChE enzyme activity inhibition. An outline of the steps:
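Colorimetric DTNB readout of acetylthiocholine hydrolysis, 10 min at room temperature, after 30 min room-temperature exposure of 50 mU/mL recombinant human enzyme to compound; DMSO vehicle control.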
In general terms: In qHTS, concentration-response curves come from the screen itself.

Test [2] shares this target. In words: Acetylcholinesterase (AChE) small molecule antagonists: fluorescence cell-based qHTS assay (AID 1347398; calls by dose curve; note: nearly all actives have a fitted effect of over 50% in size; note: potency is the fitted concentration of half-maximal effect). To be noted: Potency: AChE activity. An outline of the steps:
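Cellular AChE activity read as thiocholine from acetylthiocholine hydrolysis, detected by Thiolite Green fluorescence at 490/520 nm after 40 min at room temperature. Compounds were pre-incubated 30 min at 37 C on adherent SH-SY5Y cells.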

Test [3] has the same target. The experiment in a line: Acetylcholinesterase (AChE) small molecule antagonists: enzyme-based qHTS assay with human liver microsomes (AID 1347399; calls by dose curve; note: nearly all actives have a fitted effect of over 60% in size). To be noted: Potency: qHTS inhibition. An outline of the steps: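 Recombinant human AChE (50 mU/mL in the enzyme mix) and human liver microsomes (0.25 mg/mL final) were preincubated with compound and NADPH (0.25 mg/mL final) for 30 min at 37 C. Acetylthiocholine/DTNB was then added; thiocholine was read colorimetrically after 10 min at room temperature.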

The target in test [4] is Cytochrome P450 2D6 (Homo sapiens) (UniProt P10635). In words: Cytochrome P450 Family 2 Subfamily D Member 6 (CYP2D6) small molecule antagonists: luciferase reporter qHTS assay (AID 1671196). Note: nearly all actives have a fitted effect of over 50% in size. Note: potency is the fitted concentration of half-maximal effect. An outline of the steps:
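Chemicals tested for interference with CYP2D6 activity; proluciferin substrate, NADPH regeneration, 1 h at room temperature, luminescent detection.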
(In a reporter assay the amount or activity of a reporter protein is the signal.)

Test [5] addresses Cytochrome P450 2C9 (Homo sapiens) (UniProt P11712). In words: Cytochrome P450 Family 2 Subfamily C Member 9 (CYP2C9) small molecule antagonists: luciferase reporter qHTS assay (AID 1671198). Note: nearly all actives have a fitted effect of over 50% in size. Note: potency is the fitted concentration of half-maximal effect. In short, it runs like this:
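Enzyme-substrate mix preincubated with compound 10 min at room temperature; reaction started with NADPH regeneration solution, 1 h 37C. Luminescent luciferin product read after 20 min detection reagent.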

The target in test [6] is Cytochrome P450 1A2 (Homo sapiens) (UniProt P05177). The experiment in a line: Cytochrome P450 Family 1 Subfamily A Member 2 (CYP1A2) small molecule antagonists: luciferase reporter qHTS assay (AID 1671199). Note: nearly all actives have a fitted effect of over 50% in size. Note: potency is the fitted concentration of half-maximal effect. In short, it runs like this: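 Read-out is luminescence from luciferin detection reagent (20 min) proportional to CYP1A2 activity; compounds in DMSO preincubated 10 min with enzyme and proluciferin substrate, then NADPH regeneration solution, 1 h, room temperature.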

Test [7] deals with Voltage-gated inwardly rectifying potassium channel KCNH2 (Homo sapiens) (UniProt Q12809). The experiment in a line: Human Ether-a-go-go-Related Gene (hERG) channel small molecule antagonists: fluorescence cell-based qHTS assay (AID 1671200). Note: nearly all actives have a fitted effect of over 50% in size. Note: potency is the fitted concentration of half-maximal effect. An outline of the steps: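 Thallium served as the potassium surrogate; its influx into dye-loaded U2OS cells carrying the channel was measured by fluorescence over 2 min.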

Test [8] deals with Cytochrome P450 3A4 (Homo sapiens) (UniProt P08684). In words: Cytochrome P450 Family 3 Subfamily A Member 4 (CYP3A4) small molecule antagonists: luciferase reporter qHTS assay (AID 1671201). Note: nearly all actives have a fitted effect of over 50% in size. Note: potency is the fitted concentration of half-maximal effect. In short, it runs like this:
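Relative luminescence units after 20 min with luciferin detection reagent served as read-out. Beforehand, CYP3A4 turned over a proluciferin substrate for 1 h at room temperature with NADPH regeneration, following 10 min compound preincubation.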

The target of test [9] is Cytochrome P450 2C19 (Homo sapiens) (UniProt P33261). In words: Cytochrome P450 Family 2 Subfamily C Member 19 (CYP2C19) small molecule antagonists: luciferase reporter qHTS assay (AID 1671197). Note: nearly all actives have a fitted effect of over 65% in size. Note: potency is the fitted concentration of half-maximal effect. An outline of the steps:
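Luminescent readout of CYP2C19 activity: luciferin product detected 20 min after adding detection reagent. Before that, compound and enzyme-substrate mix preincubated 10 min at room temperature; NADPH-regenerating system started a 1 h, 37C reaction. Ketoconazole as positive control.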

This is an account of results in PubChem BioAssay (Tox21).

Each structure is given as a SMILES string. Where “and” joins values, the source holds several entries; their conditions need not be identical. Identical values can stand only once. Records with an inconclusive call do not appear. The source holds several records for some structures; these can differ, active in one and inactive in another. Calls of active or inactive are those of the source. Unless noted, calls come from the whole dose curve; as a rule, active = well fitted curve in the direction sought with a large enough effect in the repeat runs; inconclusive = weak or mixed curves; inactive = no such curve, though single readings can be large; an effect the other way counts as inactive or inconclusive.

Cytochrome P450 1A2 (Homo sapiens), sequence (P05177 whole entry, looked up): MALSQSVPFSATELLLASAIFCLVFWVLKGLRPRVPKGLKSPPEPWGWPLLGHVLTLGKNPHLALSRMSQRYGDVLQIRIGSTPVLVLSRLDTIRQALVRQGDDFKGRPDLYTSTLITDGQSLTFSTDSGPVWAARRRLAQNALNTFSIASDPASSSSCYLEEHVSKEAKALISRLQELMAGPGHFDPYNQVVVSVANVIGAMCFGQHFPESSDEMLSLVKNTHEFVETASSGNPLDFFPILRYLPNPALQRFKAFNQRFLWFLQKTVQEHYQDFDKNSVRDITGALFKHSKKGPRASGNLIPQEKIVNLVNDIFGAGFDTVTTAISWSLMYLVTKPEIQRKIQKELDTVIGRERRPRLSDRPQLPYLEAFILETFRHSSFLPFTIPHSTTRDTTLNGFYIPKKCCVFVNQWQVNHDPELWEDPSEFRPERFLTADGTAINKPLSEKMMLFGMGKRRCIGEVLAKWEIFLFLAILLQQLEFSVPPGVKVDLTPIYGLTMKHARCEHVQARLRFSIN
Cytochrome P450 2C19 (Homo sapiens), sequence (P33261 whole entry, looked up): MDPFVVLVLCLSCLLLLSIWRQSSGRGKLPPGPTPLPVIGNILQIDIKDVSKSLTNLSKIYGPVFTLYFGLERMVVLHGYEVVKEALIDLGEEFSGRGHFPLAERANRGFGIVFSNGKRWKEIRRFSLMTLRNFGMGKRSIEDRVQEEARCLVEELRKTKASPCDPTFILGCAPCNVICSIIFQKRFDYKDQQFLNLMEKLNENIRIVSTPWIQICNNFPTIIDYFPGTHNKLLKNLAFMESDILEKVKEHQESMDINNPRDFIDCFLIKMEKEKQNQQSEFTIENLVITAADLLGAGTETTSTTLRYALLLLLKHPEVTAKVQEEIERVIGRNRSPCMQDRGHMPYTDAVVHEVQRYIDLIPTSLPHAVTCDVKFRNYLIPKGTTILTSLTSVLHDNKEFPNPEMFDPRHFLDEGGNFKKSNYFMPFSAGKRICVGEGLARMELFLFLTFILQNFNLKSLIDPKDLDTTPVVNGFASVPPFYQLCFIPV
Acetylcholinesterase (Homo sapiens), sequence (P22303 whole entry, looked up): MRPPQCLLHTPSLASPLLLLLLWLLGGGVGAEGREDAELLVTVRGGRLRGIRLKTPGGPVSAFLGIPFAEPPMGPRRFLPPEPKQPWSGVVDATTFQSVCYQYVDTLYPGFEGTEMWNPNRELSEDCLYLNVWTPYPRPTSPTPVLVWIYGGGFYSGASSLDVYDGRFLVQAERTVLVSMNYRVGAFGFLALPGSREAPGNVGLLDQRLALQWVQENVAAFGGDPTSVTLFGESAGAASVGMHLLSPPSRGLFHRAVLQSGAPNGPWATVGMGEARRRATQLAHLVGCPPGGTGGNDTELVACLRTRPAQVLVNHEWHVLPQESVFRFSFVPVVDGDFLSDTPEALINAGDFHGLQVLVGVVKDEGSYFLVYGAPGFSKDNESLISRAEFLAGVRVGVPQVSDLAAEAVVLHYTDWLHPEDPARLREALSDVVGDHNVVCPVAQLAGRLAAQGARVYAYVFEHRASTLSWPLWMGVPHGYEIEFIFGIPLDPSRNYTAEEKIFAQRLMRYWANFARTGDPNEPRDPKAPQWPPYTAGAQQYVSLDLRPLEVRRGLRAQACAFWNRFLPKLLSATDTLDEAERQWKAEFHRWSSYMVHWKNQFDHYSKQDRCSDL
Cytochrome P450 2D6 (Homo sapiens), sequence (P10635 whole entry, looked up): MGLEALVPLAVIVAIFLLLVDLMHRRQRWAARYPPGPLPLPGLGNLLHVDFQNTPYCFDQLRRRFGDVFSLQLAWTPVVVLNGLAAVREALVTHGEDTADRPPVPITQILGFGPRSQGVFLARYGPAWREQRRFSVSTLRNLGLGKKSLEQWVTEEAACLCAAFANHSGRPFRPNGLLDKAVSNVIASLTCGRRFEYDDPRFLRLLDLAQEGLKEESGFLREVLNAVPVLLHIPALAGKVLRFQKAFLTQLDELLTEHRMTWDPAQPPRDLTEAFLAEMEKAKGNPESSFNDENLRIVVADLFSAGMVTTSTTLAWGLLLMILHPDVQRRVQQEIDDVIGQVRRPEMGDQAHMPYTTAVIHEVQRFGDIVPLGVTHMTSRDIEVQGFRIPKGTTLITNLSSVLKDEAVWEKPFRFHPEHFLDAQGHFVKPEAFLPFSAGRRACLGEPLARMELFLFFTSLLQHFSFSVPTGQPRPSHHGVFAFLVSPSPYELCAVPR
Voltage-gated inwardly rectifying potassium channel KCNH2 (Homo sapiens), sequence (Q12809 whole entry, looked up): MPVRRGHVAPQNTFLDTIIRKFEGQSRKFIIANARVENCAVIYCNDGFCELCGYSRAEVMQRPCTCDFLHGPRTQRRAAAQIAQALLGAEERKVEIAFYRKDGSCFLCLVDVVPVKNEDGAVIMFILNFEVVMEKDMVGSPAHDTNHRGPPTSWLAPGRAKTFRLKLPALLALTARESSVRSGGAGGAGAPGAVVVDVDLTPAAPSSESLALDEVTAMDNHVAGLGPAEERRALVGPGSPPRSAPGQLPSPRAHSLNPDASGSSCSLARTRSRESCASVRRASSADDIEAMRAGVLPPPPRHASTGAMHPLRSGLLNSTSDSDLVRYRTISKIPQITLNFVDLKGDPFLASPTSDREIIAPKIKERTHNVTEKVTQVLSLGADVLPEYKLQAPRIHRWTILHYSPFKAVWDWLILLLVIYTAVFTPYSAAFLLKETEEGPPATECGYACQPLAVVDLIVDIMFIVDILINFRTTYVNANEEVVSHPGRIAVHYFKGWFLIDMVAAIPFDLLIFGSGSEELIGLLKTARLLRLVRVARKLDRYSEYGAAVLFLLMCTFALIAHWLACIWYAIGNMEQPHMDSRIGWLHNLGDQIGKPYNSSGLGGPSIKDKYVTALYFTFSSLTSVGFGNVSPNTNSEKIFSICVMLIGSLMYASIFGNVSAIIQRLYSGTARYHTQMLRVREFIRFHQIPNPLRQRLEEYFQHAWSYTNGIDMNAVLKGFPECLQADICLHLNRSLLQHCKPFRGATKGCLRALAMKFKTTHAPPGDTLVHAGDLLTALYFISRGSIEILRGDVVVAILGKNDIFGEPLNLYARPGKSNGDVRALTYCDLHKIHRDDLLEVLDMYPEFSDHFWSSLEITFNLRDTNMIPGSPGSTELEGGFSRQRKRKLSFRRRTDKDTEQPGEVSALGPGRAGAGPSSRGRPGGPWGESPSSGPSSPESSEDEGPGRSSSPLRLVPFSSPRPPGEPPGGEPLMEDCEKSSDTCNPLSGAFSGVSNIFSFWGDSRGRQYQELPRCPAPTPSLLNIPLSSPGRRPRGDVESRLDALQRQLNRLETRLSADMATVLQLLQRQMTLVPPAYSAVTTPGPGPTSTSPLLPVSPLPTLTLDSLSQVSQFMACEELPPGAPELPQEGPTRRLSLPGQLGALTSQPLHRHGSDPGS
Cytochrome P450 2C9 (Homo sapiens), sequence (P11712 whole entry, looked up): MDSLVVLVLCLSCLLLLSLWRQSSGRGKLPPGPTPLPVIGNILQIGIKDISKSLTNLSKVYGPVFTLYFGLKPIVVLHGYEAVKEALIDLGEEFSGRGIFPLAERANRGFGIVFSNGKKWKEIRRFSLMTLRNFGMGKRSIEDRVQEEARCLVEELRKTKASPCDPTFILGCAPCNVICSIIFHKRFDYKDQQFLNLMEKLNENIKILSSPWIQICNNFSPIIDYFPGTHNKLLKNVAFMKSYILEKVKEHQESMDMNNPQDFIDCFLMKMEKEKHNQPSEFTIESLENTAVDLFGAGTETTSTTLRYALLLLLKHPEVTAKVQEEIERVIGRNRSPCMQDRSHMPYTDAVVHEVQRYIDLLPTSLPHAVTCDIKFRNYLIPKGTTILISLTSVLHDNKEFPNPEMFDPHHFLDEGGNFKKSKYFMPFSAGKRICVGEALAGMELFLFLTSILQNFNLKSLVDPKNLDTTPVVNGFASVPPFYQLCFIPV
Cytochrome P450 3A4 (Homo sapiens), sequence (P08684 whole entry, looked up): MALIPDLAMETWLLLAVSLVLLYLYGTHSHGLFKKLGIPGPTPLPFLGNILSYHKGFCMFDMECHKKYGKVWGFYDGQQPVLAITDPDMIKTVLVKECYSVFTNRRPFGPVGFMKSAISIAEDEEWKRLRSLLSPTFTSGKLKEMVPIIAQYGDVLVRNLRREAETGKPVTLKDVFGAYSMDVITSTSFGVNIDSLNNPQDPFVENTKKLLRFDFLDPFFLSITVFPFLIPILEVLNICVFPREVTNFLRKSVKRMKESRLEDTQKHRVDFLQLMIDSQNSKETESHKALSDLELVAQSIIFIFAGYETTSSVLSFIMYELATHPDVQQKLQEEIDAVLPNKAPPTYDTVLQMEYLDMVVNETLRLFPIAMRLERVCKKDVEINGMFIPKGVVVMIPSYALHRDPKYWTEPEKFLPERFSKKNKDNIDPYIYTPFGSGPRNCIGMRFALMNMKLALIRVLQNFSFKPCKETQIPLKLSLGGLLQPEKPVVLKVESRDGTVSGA

On to `O=C(CCCCl)c1ccc(F)cc1`, for which the Potency entry in [1], in test [2], in [3], in [4], in [5] and in [7] was “inactive” throughout. Further, the Potency result in test [8] is “inactive”. Moreover, in [6], the Potency is 11.5 µM (active).
Turning to `O=c1c2ccccc2c(=O)c2c1cc(Cl)c1[nH]c3c([nH]c12)c(Cl)cc1c(=O)c2ccccc2c(=O)c13`, the Potency result in [1], in test [2], in [3], in [4], in [9] and in test [7] was “inactive” throughout. Further, in [8], the Potency result is “inactive”.
Regarding `CC(C)N(C(=O)CCl)c1ccccc1`, the Potency result in test [1], in test [3], in [4], in [6], in test [7] and in test [8] was “inactive” in each case. Further, the Potency in test [2] is 20 µM (active); in test [9] it was 39.9 µM (active).
Regarding `O=[N+]([O-])C(Br)Br`, the Potency entry in test [1], in [2], in test [3], in [4], in [5] and in [6] was “inactive” each time. The Potency result in test [7] and in [8] was “inactive” throughout.
`O=S(=O)(O)F`: the Potency entry in test [1], in test [2], in test [3], in test [4], in test [5] and in test [6] was “inactive” each time. Also, the Potency result in [7] and in [8] was “inactive” in each case.
For `S=C=NCCc1ccccc1`, the Potency result in test [1], in test [2] and in test [3] was “inactive” in each case. The Potency in test [4] is 11.3 µM (active); in [5], 17.9 µM (active); in [6], 10.1 µM (active); in [7], 15.5 µM (active); in test [8] it was 20.1 µM (active).
As to `C=C(C)C(=O)[O][Sn]([CH2]CCC)([CH2]CCC)[CH2]CCC`, the Potency result in test [1], in [2] and in [3] was “inactive” each time. Also, the Potency in test [4] was 2.24 µM (active); in test [9], 0.71 µM (active); in test [5] it was 11.2 µM (active); in test [7] it was 4.9 µM (active); in [8], 22.4 µM (active).
Consider `CCC[CH2][Sn]([CH2]CCC)([CH2]CCC)[CH2]CCC`, for which the Potency entry in test [1], in [2], in test [3] and in test [8] was “inactive” each time. The figures for the Potency in [4] and in test [9] were 20 µM (active) and 35.6 µM (active), respectively.
Consider `Oc1cc(Cl)cc(Cl)c1`, for which the Potency result in [1], in test [2], in test [3], in test [9], in [7] and in [8] was “inactive” each time. In addition, the Potency is 71.7 µM (active) in [4] and 32 µM (active) in test [6].
Regarding `CC(C)Br`, the Potency entry in [1], in test [2], in test [3], in [4], in test [7] and in test [8] was “inactive” throughout. The Potency in test [9] is 35.7 µM (active); in test [5], 40 µM (active).
With `Cc1c([N+](=O)[O-])cc2c(c1[N+](=O)[O-])C(C)(C)CC2(C)C`, the Potency result in test [1], in test [2], in test [3], in test [4], in test [9] and in test [8] was “inactive” throughout. Moreover, the Potency in test [6] is 8.94 µM (active).
As to `Brc1ccc(Oc2ccc(Br)cc2Br)c(Br)c1`, the Potency entry in [1], in test [2], in [3], in test [4], in [7] and in test [8] was “inactive” each time. In addition, the Potency in test [5] and in test [6] was 12.6 µM (active) throughout.
As for `BrCC(Br)(Br)Br`, the Potency entry in test [1], in test [2], in [3], in [4], in test [5] and in test [6] was “inactive” throughout. Besides, the Potency result in test [7] and in test [8] was “inactive” in each case.
Take `O=C(NC(=O)c1c(F)cccc1F)Nc1ccc(Oc2ccc(C(F)(F)F)cc2Cl)cc1F`: the Potency entry in test [1], in [2], in test [4], in test [9], in [6] and in [8] was “inactive” throughout. Moreover, the Potency in test [5] was 25.2 µM (active); in test [7], 34.7 µM (active).
With `Nc1nc(N)c(N)c(N)n1`, the Potency result in test [1], in test [2], in test [4], in test [5], in test [7] and in test [8] was “inactive” each time. Besides, the Potency in [6] is 35.7 µM (active).
As to `O=C(O)CCCCCCNC1c2ccccc2CCc2ccccc21`, the Potency result in test [1], in test [2], in test [9], in test [5], in test [6] and in test [7] was “inactive” in each case. The Potency entry in [8] is “inactive”.
Take `CC(C)NCC(O)c1ccccc1Cl` (stereo not drawn): the Potency entry in [1], in test [2], in test [5], in test [6], in [7] and in test [8] was “inactive” in each case. Further, the Potency in test [4] was 7.76 µM (active).
On to `O=C(O)[C@H](O)[C@@H](O)C(=O)O`, for which the Potency result in [1], in test [2] and in test [7] was “inactive” in each case.
On to `CC1(C)C(C=C(Cl)Cl)C1C(=O)OC(C#N)c1ccc(F)c(Oc2ccccc2)c1` (stereo not drawn), for which the Potency entry in test [1], in [2], in [6], in test [7] and in test [8] was “inactive” in each case. Further, the Potency was 28.3 µM (active) in test [4], 10 µM (active) in test [9] and 3.17 µM (active) in test [5].
Regarding `NC(=O)C(Cl)Cl`, the Potency entry in [1], in test [2], in test [4], in test [9], in test [5] and in test [6] was “inactive” each time. For the same molecule, the Potency result in [7] and in test [8] was “inactive” in each case.
In the case of `CN(C)C(=S)SSC(=S)N(C)C`, in test [1], the Potency entry was “inactive”. Also, the Potency was 35.1 µM (active) and 39.9 µM (active) and 21.9 µM (active) in test [2]; 89.4 µM (active) and inactive in test [4]; 7 µM (active) and 6.33 µM (active) and 3.09 µM (active) in test [9]; 9.89 µM (active) and 6.33 µM (active) and 2.19 µM (active) in [5]; 3.94 µM (active) and 4.48 µM (active) and 2.75 µM (active) in test [6]; 43 µM (active) and 49 µM (active) in [7]. For the same molecule, in test [8], the Potency was 39.4 µM (active).
For the molecule `Cc1ccccc1OP(=O)(Oc1ccccc1C)Oc1ccccc1C`, the Potency entry in test [1], in test [2] and in [8] was “inactive” in each case. The Potency in test [9] is 1.6 µM (active); in test [5], 5.66 µM (active).
Turning to `CCC(OC(C)=O)C(CC(C)NC)(c1ccccc1)c1ccccc1` (stereo not drawn), the Potency result in test [1], in test [2], in test [5] and in test [6] was “inactive” in each case. Further, the values for the Potency in test [4], in test [9] and in test [7] were 14.3 µM (active), 32 µM (active) and 8.78 µM (active), respectively.
`O.O.O.O=C([O-])[C@H]([O-])[C@@H]([O-])C(=O)[O-].O=C([O-])[C@H]([O-])[C@@H]([O-])C(=O)[O-].[K+].[K+].[Sb+3].[Sb+3]`: the Potency entry in [1], in test [2] and in test [7] was “inactive” throughout.
With `O=S1OCC2C(CO1)C1(Cl)C(Cl)=C(Cl)C2(Cl)C1(Cl)Cl` (stereo not drawn), the Potency entry in test [1], in test [2] and in [6] was “inactive” each time. For the same molecule, the Potency in [4] was 4 µM (active); in test [5], 35.6 µM (active) and 31.7 µM (active); in [7], 21.9 µM (active) and 27.5 µM (active); in test [8], 283 nM (active) and 633 nM (active).
